Among all 52,000 compounds or so, about 4,300 (8.3%) were called active. This is one part of a sample in which actives are shown more often than they occur. Rule as the data show it: active = survival mostly below about 52% (no sharp cut-off); inactive = mostly above about 56%.
These compounds were tested on DeltatarO mutant (assay: S. aureus survival, RN4220 and DeltatarO strains – OD600, teichoic acid synthesis inhibitors, primary screen (AID 463173)). Conditions: S. aureus RN4220 wild type/DeltatarO growth, OD600, 18 h, hits give low values, screened at 18.75 µg/mL (by protocol).

| SMILES | survival |
| --- | --- |
| COc1ccc(-c2noc(CCC(=O)N(C)c3cc(Cl)ccc3OC)n2)cc1 | 26% (active) |
| COc1cccc(C(=O)N2CCC(c3nc4ccccc4s3)CC2)c1 | 70% (inactive) |
| CNC(=S)N1C2CCC1CC(NC(=O)NC13CC4CC(CC(C4)C1)C3)C2 (stereo not given) | 79% (inactive) |
| Cc1nc2c3ccccc3nc(NNC(=O)CCC(=O)N3CCN(c4cccc(C(F)(F)F)c4)CC3)n2n1 | 57% (inactive) |
| Cc1nc2nc(NCc3ccc(Br)cc3)[nH]n2c(=O)c1Cc1ccccc1 | 39% (active) |
| Cc1nnc(NC(=O)c2nc(SCc3ccccc3F)ncc2Cl)s1 | 90% (inactive) |
| Cc1ccccc1C(=O)n1nc(-c2cccnc2)nc1NCc1ccc(F)cc1 | 48% (inactive) |
| COc1cccc(NC(c2nnc(-c3ccccc3)o2)c2ccc(F)cc2Cl)c1 (stereo not given) | 54% (inactive) |
| CC1=C(C(=O)Nc2ccc(F)cc2)C(c2ccc(N(C)C)cc2)NC(=O)N1 (stereo not given) | 140% (inactive) |
| Cc1ccc(NCc2nc3ccccc3n2CCOc2ccccc2)cc1 | 3% (active) |
| CC(=O)c1cccc(NC(=O)c2cc(-c3ccc(Cl)s3)nc3ccccc23)c1 | 77% (inactive) |
| O=C(O)CSCCn1cccn1 | 93% (inactive) |
| CCN(Cc1ccccc1)C(=O)CN1C(=O)COc2ccc(S(=O)(=O)N3CCOCC3)cc21 | 98% (inactive) |
| COCCn1c(COc2cccc(OC)c2)nnc1SCC(=O)NC1CCCC1 | 82% (inactive) |
| COc1ccc(C(=O)NCC(c2ccco2)S(=O)(=O)c2ccc(F)cc2)cc1 (stereo not given) | 68% (inactive) |
| CCS(=O)(=O)c1nc(S(=O)(=O)c2ccc(C)cc2)c(NCc2ccccc2Cl)s1 | 81% (inactive) |
| CSc1ccc(CCNC(=O)c2c(C)oc3ncn(C)c(=O)c23)cc1 | -2% (active) |
| COc1ccc2nc(NS(=O)(=O)Cc3ccccc3)sc2c1 | 75% (inactive) |
| CCOc1ccc(-n2nc(CO)c(C(=O)NCc3cccc(OC)c3)n2)cc1 | 41% (active) |
| O=C(Nc1sc2c(c1C(=O)NCc1ccco1)CCCC2)c1cc(=O)c2ccccc2o1 | 43% (active) |
| CCOC(=O)N1CCC(NC(=O)c2ccc3c(c2)N(Cc2ccccc2)C(=O)c2ccccc2S3(=O)=O)CC1 | 52% (inactive) |
| CCn1cc(CNC(=O)c2cc(-c3ccc(C)c(C)c3)nc3ccccc23)c(C)n1 | 123% (inactive) |
| COc1ccc(Cl)cc1NC(=O)[C@H]1O[C@@H]2OC(C)(C)O[C@@H]2[C@H]2OC(C)(C)O[C@H]21 | 83% (inactive) |
| CC(=O)Nc1cccc(NC(=O)CCn2cnc3cc(C)c(C)cc32)c1 | 62% (inactive) |
| CCOC(=O)c1sc(NC(=O)CSc2nnc(Cn3nnc4ccccc43)n2C)nc1C | 94% (inactive) |

| SMILES | survival |
| --- | --- |
| COCc1cc(C)nc2sc3c(c12)NC(c1ccc(O)cc1)N(c1ccc(OC)cc1)C3=O (stereo not given) | 76% (inactive) |
| Cc1ccc(C(=O)c2cn(Cc3ccc(F)cc3)c3nc(C)ccc3c2=O)cc1 | 85% (inactive) |
| COc1ccc(CNc2ncnc3c2c(-c2ccccc2)cn3-c2cccc(C)c2)cc1 | 67% (inactive) |
| COc1ccc(NC(=O)C2CCC(CNS(=O)(=O)c3ccc(Br)s3)CC2)c(OC)c1 (stereo not given) | 74% (inactive) |
| Cc1cccc(Cn2c(=O)n3nc(-c4ccccc4)nc3c3ccccc32)c1 | -16% (active) |
| O=C(CCC1CCCC1)N1CCc2c([nH]c3ccccc23)C1c1ccc(F)cc1 (stereo not given) | 99% (inactive) |
| COc1ccc(C)cc1N(CC(=O)N1CCC(C)CC1)S(=O)(=O)c1ccc(C)cc1 | 55% (active) |
| COc1cc(OC)c(NC(=O)N2CCN3CCCCC3C2)cc1Cl (stereo not given) | 75% (inactive) |
| CCC(C)(C)NC(=O)Cn1c(-c2ccc(C)cc2)noc1=O | 86% (inactive) |
| CC(C)c1ccc(C2=CC(c3cccc(Cl)c3)n3c(nc4ccccc43)N2)cc1 (stereo not given) | 76% (inactive) |
| COc1ccc(-c2cc(C(F)(F)F)nc(SCC(=O)NCC(C)C)n2)cc1OC | 137% (inactive) |
| CCOC(=O)c1cccc(Nc2ccc3cc(S(=O)(=O)N4CCCCC4)ccc3n2)c1 | -1% (active) |
| O=C(NCc1ccc(F)cc1)c1c2c(nc3ccccc13)C(=O)N(C1CCCCC1)C2 | 102% (inactive) |
| COc1cccc(NC(=O)c2c(-c3ccc(C)cc3)nnc3ccccc23)c1 | 78% (inactive) |
| COC(=O)CNc1cn[nH]c(=O)n1 | 92% (inactive) |
| COc1ccc2oc(-c3cccc(NC(=O)c4ccc(C#N)cc4F)c3)nc2c1 | 79% (inactive) |
| CCn1c(COc2ccc(Cl)cc2Cl)nc2ccccc21 | 57% (inactive) |
| O=C1CCSc2ccc(S(=O)(=O)Nc3ccc(Cl)c(C(F)(F)F)c3)cc2N1 | 72% (inactive) |
| CCOc1ccc(NC(=O)CC2C(=O)N(c3ccc(OC)cc3)C(=O)N2C2CCCCC2)cc1 (stereo not given) | 110% (inactive) |
| COC(=O)C(C)Sc1ncnc2c1c(-c1ccccc1)cn2-c1ccc(F)cc1 (stereo not given) | 76% (inactive) |
| CCN(c1ccccc1C)S(=O)(=O)c1nnc(NC(=O)c2ccccc2C)s1 | 15% (active) |
| Cc1ccc(C)c(CN2C(=O)CSc3ccc(C(=O)NCc4ccc(F)cc4)cc32)c1 | 46% (active) |
| COc1ccccc1NC(=O)N1CCN(c2cc(-c3ccccc3)nc3ncnn23)CC1 | 66% (inactive) |
| Cc1ccc(Sc2c(C)nn(-c3ccccc3)c2OC(=O)C(C)(C)C)cc1 | -10% (active) |
| CCCCOC(=O)c1ccc(NC(=O)c2ccc3c(c2)CCN3S(=O)(=O)c2ccccc2)cc1 | 57% (inactive) |

| SMILES | survival |
| --- | --- |
| O=C(CSc1oc(-c2ccc(F)cc2)nc1S(=O)(=O)c1ccccc1)c1ccc(Cl)cc1 | 55% (inactive) |
| Cc1ccc2onc(CC(=O)N3CCN(c4cccc(C)c4C)CC3)c2c1 | 39% (active) |
| Cc1cccc(-c2nc3c(cnn3-c3ccccc3)c(=O)n2-c2cccc(Cl)c2)c1 | 44% (active) |
| O=C(Nc1ccc(Cl)cc1)N1CCC(CN2CCCC2)CC1 | 84% (inactive) |
| Cc1ccc(CN2CCSc3ccc(C(=O)Nc4ccc(C)cc4)cc32)cc1 | 105% (inactive) |
| CCOc1ccc(Cc2nc(C)c(CC(N)=O)c(=O)[nH]2)cc1 | 71% (inactive) |
| CC(=O)Nc1ccccc1-c1nc2ccccc2n(CC(=O)c2ccc(Br)cc2)c1=O | 76% (inactive) |
| CC(C)(O)C1Cc2cc(/C=C/C(=O)O)c(O)cc2O1 (stereo not given) | 88% (inactive) |
| CC(=O)c1ccc(NC(=O)CC2Nc3cccc4cccc(c34)NC2=O)cc1 (stereo not given) | 72% (inactive) |
| COc1ccc(CNC(=O)c2cc3ccccn3n2)cc1OC | 79% (inactive) |
| CCCN(CCC)CC(O)Cn1cc(/C=C/C(=O)c2ccc(C)cc2)c2ccccc21 (stereo not given) | -2% (active) |
| COc1ccccc1N(CC(=O)NC1CCCCC1)C(=O)c1csnn1 | 96% (inactive) |
| O=C(Nc1ccccc1)C(Cc1ccccc1)N1Cc2ccccc2C1=O (stereo not given) | 77% (inactive) |
| Cc1nn(-c2ccccc2)c(OC(=O)c2ccc(Cl)cc2)c1S(=O)(=O)c1ccccc1 | 79% (inactive) |
| Cc1ccc(C)c(N2CCN(C(=O)c3nn(C)c4c3CS(=O)(=O)c3ccccc3-4)CC2)c1 | 49% (active) |
| CCC1CN(C(=O)N2CCC(C(=O)NCCc3ccc(OC)c(OC)c3)CC2)c2ccccc2O1 (stereo not given) | 74% (inactive) |
| Cc1ccc(NC(=O)Nc2nnc(N(C)C3CCCCC3)s2)c(Cl)c1 | 104% (inactive) |
| COc1ccc(CCn2c3c(c(=O)[nH]c2=O)C(NC(=O)c2ccccc2)(C(F)(F)F)C(=O)N3)cc1OC (stereo not given) | 58% (inactive) |
| CCN(CC)S(=O)(=O)c1ccc2c(c1)nc(CN(C)C(=O)Nc1ccc(C)c(Cl)c1)n2C | 86% (inactive) |
| CCC(=O)N1CCN(C(=O)CC)C1c1ccccc1 | 93% (inactive) |
| Clc1ccc(-c2nnn3c2nc(NC2CCCCC2)c2ccccc23)cc1 | 17% (active) |
| COc1ccc(OC)c(NC(=O)c2nc(SCc3ccc(F)cc3)ncc2Cl)c1 | 77% (inactive) |
| Cc1ccc(OCC(=O)Nc2ccc(-c3nc4ccccc4o3)cc2)c(C)c1 | 63% (inactive) |
| COC(=O)c1ccccc1NC(=O)C1(c2cccs2)CCOCC1 | 83% (inactive) |
| CCN(CC)c1nc2c(S(=O)(=O)c3cccc(Cl)c3)nnn2c2ccsc12 | 62% (inactive) |

| SMILES | survival |
| --- | --- |
| Cc1ccc(-c2nn3c(-c4ccccc4C)nnc3c3ccccc23)cc1 | 40% (inactive) |
| CC(=O)Nc1c(C)nn(-c2ccccc2)c1N1CCC(C(=O)NCc2ccc(Cl)cc2)CC1 | 72% (inactive) |
| Cn1c(=O)n(C)c2cc(CNCc3ccc(F)cc3)ccc21 | 92% (inactive) |
| CCOC(=O)c1c(NC(=O)COc2ccc(C)cc2C(C)(C)C)sc2c1CCC(C)C2 (stereo not given) | 55% (inactive) |
| COc1ccc(NC(=O)Cn2c(C)cc3ccccc3c2=O)c(OC)c1 | 59% (inactive) |
| COC(=O)CC1Oc2ccc(C)cc2-n2cc(-c3ccc(C)cc3)nc21 (stereo not given) | 37% (active) |
| CCCC(c1nnnn1CC1CCCO1)N(Cc1cccs1)Cc1cc2ccc(C)c(C)c2[nH]c1=O (stereo not given) | 71% (inactive) |
| CCOc1ccccc1N1CCN(C(=O)C2CCN(Cc3ccc(OC)cc3)CC2)CC1 | 98% (inactive) |
| Cc1ccc2c(c1)c1c3n2CCN(C(=O)c2ccc(C(F)(F)F)cc2)C3CCC1 (stereo not given) | 44% (inactive) |
| Cc1ccccc1CNC(=O)CN1CCSc2ccccc21 | 89% (inactive) |
| Cc1nn(CCC(=O)NCc2cccc(Br)c2)c(=O)c2nn(-c3ccccc3)c(C)c12 | 92% (inactive) |
| COc1ccc(C(=O)NCc2cn3ccc(C)cc3n2)cc1 | 96% (inactive) |
| CCC(=O)Nc1ccc2nc(SCc3ccccc3)sc2c1 | 76% (inactive) |
| CCCCOc1ccc(Cn2c(=O)sc3ccccc32)cc1OC | -3% (active) |
| CCn1c(=O)c2cc(C(=O)NCCc3cccc(C)c3)sc2c2ccccc21 | 70% (inactive) |
| O=C(O)c1cccnc1N1CCOCC1 | 84% (inactive) |
| COc1ccc(-c2ccc(-c3noc(-c4cc(OC)cc(OC)c4)n3)c(OC)n2)cc1 | 45% (inactive) |
| COc1cccc(C(=O)NC2CC(=O)N(c3ccc4c(c3)OCCO4)C2)c1OC (stereo not given) | 107% (inactive) |
| COc1ccc(-n2nc(C(=O)N3CCN(c4cccc(C)c4)C(C)C3)c3c4ccccc4n(C)c3c2=O)cc1 (stereo not given) | 76% (inactive) |
| CCOc1ccc2oc(=O)cc(CN3CCN(C(=O)c4ccc(Cl)cc4)CC3)c2c1 | 86% (inactive) |
| Cc1ccc(C(=O)COC(=O)c2cc(-c3ccccc3)nc3ccccc23)cc1C | 125% (inactive) |
| Cn1c(=O)c2c(nc(NCc3ccccc3)n2Cc2ccccc2)n(C)c1=O | 38% (active) |
| COc1ccc(NC(=O)C2Cc3ccccc3CN2S(=O)(=O)c2ccccc2)cc1OC (stereo not given) | 94% (inactive) |
| CCCCNC(=O)CSc1nc2nc(C)c(Cc3ccccc3C)c(C)n2n1 | 39% (active) |
| CC(C)NC(=O)c1nc2ccccc2s1 | 88% (inactive) |
